The values below come from PubChem BioAssay AID743167 (National Center for Advancing Translational Sciences (NCATS), 2013).

Records with an inconclusive call do not appear. Activity calls are given as the source filed them. Calls come from the whole dose curve; as a rule, active = well fitted activation curve with a large enough effect; inconclusive = small, poorly fitted or top-dose-only effect; inactive = flat fitted curve, though single readings scatter.

This assay can be described thus: Extended Characterization of HPGD Inhibitors: PGE2 Assay in A549 Cells. The settings on record: PGE2 HTRF level, 16 h. From the text: The central role of HPGD is to inactivate prostaglandins such as prostaglandin E2 (PGE2) or prostaglandin D2 (PGD2). These prostaglandins are involved in a number of processes, including inflammation, differentiation, and cellular signaling, which makes HPGD an important target for pharmacological intervention. A number of prostaglandins of particular biological interest have been identified as substrates of HPGD. […] Over-production of PGE2 has been reported to promote tumor-associated neovascularization, cell proliferation, and tumor growth. […] In this orthogonal assay, we set out to measure if compounds were able to increase PGE2 production NIH Chemical Genomics Center [NCGC] NIH Molecular Libraries Probe Centers Network [MLPCN] MLPCN Grant: MH084681 Assay Submitter (PI): Structural Genomics Consortium
A549 cells, LNCaP cells or media were dispensed in 384-well plates (ProxiPlate-384 Plus, PerkinElmer, Shelton, CT) at 5,000 cells/9.9 uL/well using a CappAero384 multichannel pipette (Odense, Denmark). Separately on the plate, 10 uL of PGE2 calibration standards at a starting assay concentration of 5,000 pg/mL (1:2 dilution, 12-points, n = 1, prepared in media, Cisbio, Bedford, MA) were dispensed. Compounds (100 nL, final concentration range from 41.9 nM to 100 uM) were transferred using an ATS Acoustic Liquid Dispenser (EDC Biosystems, Fremont, CA). After being mixed using an automated liquid handler (CyBio, Jena, Germany), samples were incubated (37 deg C, 5% CO2, under a humidified atmosphere) for 16 hours. PGE2 labeled conjugates were added to each well, first 5 uL of PGE2-d2, followed by 5 uL of anti-PGE2-cryptate, centrifuged (1,500 rpm, 15 sec) and incubated (RT, protected from light) for 5 hours. Time-resolved fluorescence intensity (320 nm excitation, 615 and 665 nm emission) was measured using an Envision plate reader (PerkinElmer). Data was expressed as the ratio of 665 nm/615 nm emissions. Concentration (pg/mL) of samples were calculated from a 4-parameter logistic calibration curves of the PGE2 standards.
(TR-FRET usually uses a lanthanide donor and a delayed reading to cut background.)
For `COc1cccc(-n2cnc3cc(C(=O)N4CCCCC4)ccc32)c1`, the Potency is 833 nM (active).
